Measurements as given in PubChem BioAssay AID1159580 (chemical genetic matrix, 2015).
Among all 5,500 compounds or so, about 2,000 (36%) were called active. About 18% were inconclusive and are not listed. Rule as the data show it: active = normalized growth mostly below about 0.91 (no sharp cut-off); inconclusive = no clear call, values can overlap the other calls; inactive = mostly above about 0.92. The list shows a part of the results.

Assay: chemical genetic growth profiling, strain panel (AID 1159580);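 also: tested at 20 µM; growth read once vehicle control cultures reached saturation at 30 °C; 1 = growth at the plate median or of vehicle wells; lower values mean less growth of the strain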
Details: S. cerevisiae deletion strains, growth OD

Measured: normalized growth

COc1ccc(C(=O)C2CCNCC2)cc1
inactive: locus YAL013W, strain DEP1, stronger effect = lower value 0.991 | locus YBR229C, strain ROT2, stronger effect = lower value 0.974 | locus YDL101C, strain DUN1, stronger effect = lower value 0.972 | locus YDR150W, strain NUM1, stronger effect = lower value 1.03 | locus YEL061C, strain CIN8, stronger effect = lower value 1.01 | locus YGR078C, strain PAC10, stronger effect = lower value 0.99 | locus YGR229C, strain SMI1, stronger effect = lower value 1.01 | locus YHR030C, strain SLT2, stronger effect = lower value 1.06 | locus YHR087W, strain rtc3, stronger effect = lower value 0.974 | locus YJL187C, strain SWE1, stronger effect = lower value 1 | locus YJR043C, strain POL32, stronger effect = lower value 1.01 | locus YJR075W, strain HOC1, stronger effect = lower value 1.01 | locus YKL190W, strain CNB1, stronger effect = lower value 1 | locus YLR039C, strain RIC1, stronger effect = lower value 1 | locus YLR058C, strain SHM2 (second series), stronger effect = lower value 0.988 | locus YLR085C, strain ARP6, stronger effect = lower value 1.09 | locus YLR262C, strain YPT6, stronger effect = lower value 0.998 | locus YML094W, strain GIM5, stronger effect = lower value 0.969 | locus YMR219W, strain ESC1, stronger effect = lower value 0.998 | locus YMR263W, strain SAP30, stronger effect = lower value 1.02 | locus YNL128W, strain TEP1, stronger effect = lower value 0.983 | locus YNL153C, strain GIM3, stronger effect = lower value 1.02 | locus YNL298W, strain CLA4 (second series), stronger effect = lower value 0.998 | locus YNL322C, strain KRE1, stronger effect = lower value 1 | locus YNR030W, strain Alg12, stronger effect = lower value 1.01 | locus YPL055C, strain LGE1, stronger effect = lower value 1.01 | locus YPL241C, strain CIN2, stronger effect = lower value 1.07 | locus YPR135W, strain CTF4, stronger effect = lower value 0.995
